Measurements as given in PubChem BioAssay AID2501 (Southern Research Specialized Biocontainment Screening …, 2010).
Screen size: about 2,200 compounds; about 1,200 (55%) were called active. So high a share suggests a set chosen from earlier hits. Some of the results follow. Values without a mark were called inactive. Cut-off not given; nearly all actives show IC50 up to about 92 µM.

Assay: counter assay for TAg ATPase ADP read-out – biochemical, ADP-Hunter, fluorescence, counter-screen (AID 2501);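 further: purified T antigen ATPase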;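 on inhibition: 0% = enzyme with vehicle and 100% = reference inhibitor wells; higher means more inhibition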
Conditions: series mostly up to 100 µM; inhibition: at the top concentration

| Structure (SMILES) | IC50 | inhibition |
| --- | --- | --- |
| Nc1c(/C=C2/C=CC(=O)C(O)=C2)c(=O)nc2sc(CC(=O)N3CCCCC3)nn12 | 10.5 µM (active) | – |
| CC[C@H](C)[C@H](NC(=O)c1ccccc1)C(=O)Nc1ccc(S(=O)(=O)Nc2cc(C)nc(C)n2)cc1 | – | -9.31% |
| COc1cc(/C=C2\SC(N)=NC2=O)ccc1O | 4.85 µM (active) | – |
| O=C1OCC/C1=C\c1ccc(O)cc1 | 7.82 µM (active) | – |
| COc1ccc(N=Nc2c(N)n[nH]c2N)cc1 | 6.12 µM (active) | – |
| COc1cccc(/C=N/N2CCN(c3ccncc3S(=O)(=O)N3CCCCC3)CC2)c1 | – | -6.08% |
| COc1ccc2nc3ccccc3nc2c1N | 19.9 µM (active) | – |
| Oc1cc(O)cc(/C=C/c2ccc(O)c(O)c2)c1 | – | 21.8% [at 50 µM] |
| CC(=O)NS(=O)(=O)c1ccc(N=c2ssc3c2-c2cc(C)ccc2NC3(C)C)cc1 | 74.3 µM (active) | – |
| Cc1cc(C)c(S(=O)(=O)Nc2ccc(O)cc2)cc1C | 12.1 µM (active) | – |
| c1coc(-c2nnc3sc(Cc4cccs4)nn23)c1 | – | 6.69% |
| COc1cc(/C=C2/C(=N)N3C(=NC2=O)SN=C3S(C)(=O)=O)ccc1OS(=O)(=O)c1ccc(C)cc1 | – | -20.2% |
| COc1ccc(-n2c(=O)c3c4c(sc3n3c(=S)[nH]nc23)COC(C(C)C)C4)cc1 (stereo unspecified) | 16.3 µM (active) | – |
| COc1ccc(C)cc1NC(=O)COC(=O)c1ccc([N+](=O)[O-])o1 | – | 1.11% |
| COc1cc(/C=C(\C#N)c2ccccn2)cc(OC)c1O | 4.83 µM (active) | – |
| CCOC(=O)c1c(C)[nH]c(C)c1C(=O)CSc1nc2ccccc2[nH]1 | – | 6.27% |
| CC(C)C1Cc2c(sc3c2c(=O)n(-c2ccccc2)c2n[nH]c(=S)n32)CO1 (stereo unspecified) | 21.9 µM (active) | – |
| COC(=O)Cc1cc(=O)n(-c2nc3ccccc3s2)[nH]1 | – | 24.2% |
| Cc1cc(N/N=C/c2ccc(O)cc2O)nc(N2CCOCC2)n1 | 22.7 µM (active) | – |
| O=C(CSc1nc2ccccc2c(=O)[nH]1)c1ccc(O)c(O)c1 | 9.7 µM (active) | – |
| CCCCCn1c(=O)c2ccccc2n2c(=S)[nH]nc12 | 11.7 µM (active) | – |
| NS(=O)(=O)c1cc(C(=O)NC2CCSc3ccccc32)ccc1Cl (stereo unspecified) | – | 10.5% |

| Structure (SMILES) | IC50 | inhibition |
| --- | --- | --- |
| O=C(N/N=C/c1ccc(-c2ccc(S(=O)(=O)Nc3ncccn3)cc2)o1)c1cc2ccccc2cc1O | – | 17.8% |
| CCOc1ccc(CN2CCN(Cc3cccc4c3OCO4)CC2CCO)cc1 (stereo unspecified) | 2.23 µM (active) | – |
| O=C1CC(c2ccccc2)c2cccc(F)c21 (stereo unspecified) | – | -11.6% |
| CN(C)c1ccc(NS(=O)(=O)c2ccc(Cl)cc2)cc1 | 5.63 µM (active) | – |
| CC(=O)NCCC1CCCCN1Cc1nc(Cc2cccc(C(F)(F)F)c2)no1 (stereo unspecified) | – | 18.1% [at 50 µM] |
| CN1CC(C(=O)O)Cc2c1ccc1ccccc21 (stereo unspecified) | 8.64 µM (active) | – |
| COC/C=C/C1=CC2=CC(=O)C(C)(O)C(=O)C2=CO1 (stereo unspecified) | – | 18.6% |
| Nc1ccc(O)c2ccccc12 | – | 5.37% |
| Cc1ccc2c(c1)C(c1ccccc1)N(C(=O)c1ccc(S(=O)(=O)N3CCOCC3)cc1)CC(=O)N2 (stereo unspecified) | – | -15.6% |
| CN(C)c1ccc(N2CC(C)(C)C2=O)cc1 | 3.63 µM (active) | – |
| c1csc(CN2CCOCC2)c1 | – | -24.8% |
| O=C(O)c1ccccc1-c1c2cc(I)c(=O)c(I)c-2oc2c(I)c(O)c(I)cc12 | – | -1.2% |
| O=C(O)C1OC(Oc2c(-c3ccc(O)c(O)c3)oc3cc(O)cc(O)c3c2=O)C(O)C(O)C1O (stereo unspecified) | 8.72 µM (active) | – |
| CCn1c2ccccc2c2cc(NC(=O)CSc3nnc(C4CC4)n3Cc3ccco3)ccc21 | – | -0.57% |
| COc1cc(/C=C(\C#N)C(=O)c2ccc(O)c(O)c2)cc(I)c1O | 12.3 µM (active) | – |
| Cc1c(C=NCCOCc2ccccc2)cnn1C | – | -11.4% |
| NC(=O)Cn1c(=O)n(CCC(=O)NCCSCc2ccccc2)c(=O)c2ccccc21 | – | -26.1% |
| Cc1ccc(-n2nnnc2C(Cl)(Cl)c2nnnn2-c2ccc(C)cc2)cc1 | – | -30.1% |
| CCN(CC)c1ccc(C(=O)n2cnc3ccccc32)cc1 | – | 1.76% |
| COC1=C(Nc2ccc(O)cc2)C(=O)c2ccccc2C1=O | 5.25 µM (active) | – |
| COc1cc(NS(=O)(=O)c2ccc(NC(=S)NC(=O)/C=C/c3ccco3)cc2)ncn1 | – | 10.9% |
| O=c1[nH]c(=O)c2nnc(N/N=C\c3ccc(O)cc3)nc2[nH]1 | 7.96 µM (active) | – |

| Structure (SMILES) | IC50 | inhibition |
| --- | --- | --- |
| Oc1ccc(-c2cn3ccccc3n2)cc1 | 3.69 µM (active) | – |
| Cc1cc(-c2ccc(N=Nc3c(S(=O)(=O)O)cc4cc(S(=O)(=O)O)cc(N)c4c3O)c(C)c2)ccc1N=Nc1c(S(=O)(=O)O)cc2cc(S(=O)(=O)O)cc(N)c2c1O | 11.5 µM (active) | – |
| Cc1cccc(C(=O)Nc2ccc(O)cc2)c1 | 4.37 µM (active) | – |
| COc1cc(/C=N/NC(=O)C2COc3ccccc3O2)ccc1O (stereo unspecified) | 3.2 µM (active) | – |
| COc1cc(OC)c2c(c1O)OC(c1ccccc1)CC2=O (stereo unspecified) | – | 16.1% |
| COc1cc(C(c2c(C)[nH][nH]c2=O)c2c(C)[nH][nH]c2=O)ccc1OC(C)C | 69 µM (active) | – |
| O=C([C@H](Cc1ccccc1)NS(=O)(=O)c1ccc(Cl)cc1)N1CC[C@@]2(O)CCCC[C@H]2C1 | 18.9 µM (active) | – |
| CC(C)CN(C)C(=O)CCc1nnc(Cc2cccc(C(F)(F)F)c2)o1 | – | 29.4% [at 50 µM] |
| COC(=O)CSc1nnc(CNc2ccc(OC)cc2)n1C | 19.3 µM (active) | – |
| O=C1OC(c2ccc(Cl)cc2)=N/C1=C\C=C\c1ccco1 | – | 16.1% |
| CC(/C=C/c1ccc(O)cc1)=N/O | 3.08 µM (active) | – |
| Cc1nn(C(C)C(=O)O)c2ccccc12 (stereo unspecified) | – | -38.8% |
| CCOC(=O)N1CCN(c2cc(NCCC(=O)O)c3c4c(onc24)-c2ccccc2C3=O)CC1 | 8.63 µM (active) | – |
| COc1cc(/C=C2\SC(=S)N(NS(=O)(=O)c3ccccc3)C2=O)ccc1O | 12.1 µM (active) | – |
| O=C(O)c1cc(S(=O)(=O)Nc2ccc3oc(=O)sc3c2)ccc1O | – | 13.4% [at 50 µM] |
| Cc1ccc(S(=O)(=O)N2CCN(CC(=O)N/N=C\c3ccc(O)c(O)c3)CC2)cc1 | 3.2 µM (active) | – |
| O=C(Nc1ccon1)c1cc2ccccc2oc1=O | – | 8.87% |
| COc1ccc(N2CCN(C(CNC(=O)C3CCCCC3)c3cccnc3)CC2)cc1 (stereo unspecified) | 9.65 µM (active) | – |
| O=C(NCc1cccs1)Nc1cc(Cl)ccc1Cl | 91.1 µM (active) | – |
| N#Cc1c(Nc2ccccc2C(F)(F)F)s[nH]c1=O | – | -19.1% |
| COc1cc(/C=N/NC(=O)C2=NNC(=O)C2C)ccc1O (stereo unspecified) | 6.5 µM (active) | – |
| Cc1sc(NC(=O)C2C3CCC(O3)C2C(=O)O)c(C(=O)OC(C)C)c1-c1ccc(Cl)cc1 (stereo unspecified) | – | 3.87% |

| Structure (SMILES) | IC50 | inhibition |
| --- | --- | --- |
| COc1ccc(-c2nc(O)c3cnccn23)cc1 | 6.67 µM (active) | – |
| O=C(Cn1sc2ccccc2c1=O)NC12CC3CC(CC(C3)C1)C2 | – | 12.6% |
| COc1ccc(/C=N/NC(=O)c2cc(O)c(O)c(O)c2)cc1Cn1cc([N+](=O)[O-])cn1 | – | -93.8% |
| COc1cc(Cn2nnc3ccccc32)ccc1O | 3.65 µM (active) | – |
| CC(C)N1CC(C(=O)O)CC1=O (stereo unspecified) | – | -23.5% |
| CCCSc1nc(O)c(C(c2ccc(OC)c(O)c2)c2c(O)nc(SCCC)n(C)c2=O)c(=O)n1C | – | -8.35% |
| Cc1ccc(-n2sc3ccccc3c2=O)cc1S(=O)(=O)N1CCCCC1 | 24.1 µM (active) | – |
| CCOC(=O)c1c(NC(=O)c2ccc(S(=O)(=O)N(C)CC3CCCO3)cc2)sc2c1CC(C)(C)NC2(C)C (stereo unspecified) | – | 0.64% |
| COc1ccc(OC)c(-c2c3cc(O)c(=O)cc-3oc3cc(O)c(O)cc23)c1 | – | -162% |
| O=[N+]([O-])c1c(NCCO)cc(Sc2nc3ccccc3s2)c2nonc12 | – | -15.8% |
| CCOC(=O)C1=C(C)NC(=S)NC1c1ccc(OC(=O)c2ccco2)cc1 (stereo unspecified) | – | 27.4% |
| Cc1ccc2oc(=O)c(/C=C(\O)C(C)(C)C)nc2c1 | 6.56 µM (active) | – |
| O=C1/C(=N/n2cnnc2)c2ccccc2N1Cc1ccccc1 | – | 2.34% |
| CN(Cc1ccco1)S(=O)(=O)c1nnc(NC(=O)c2cccc(Cl)c2)s1 | – | -22.5% |
| CC(=O)Nc1ccc(S(=O)(=O)Nc2nc3ccccc3nc2Nc2ccc(N)cc2)cc1 | 5.8 µM (active) | – |
| Cc1ccc2cn[nH]c2c1N | 6.68 µM (active) | – |
| CCN(c1ccccc1)S(=O)(=O)c1ccc(Cl)c(NC(=O)COC(=O)c2cc(O)c3ccccc3c2O)c1 | – | -35.6% |
| Cc1csc(N/N=C/c2ccc(O)c([N+](=O)[O-])c2)n1 | 13.2 µM (active) | – |
| CCN(CC)c1ccc(NC(=O)c2cccnc2)c(C)c1 | 6.37 µM (active) | – |
| CCOc1cc(/C=C2\C(=O)ON=C2c2ccccc2)cc(Br)c1O | – | 7.3% [at 50 µM] |
| Cc1cc(C)c(S(=O)(=O)c2ccccc2Cl)c(Cl)n1 | – | 3.15% |
| C/C=C/c1cc(CN2CCN(c3ccc(OC)cc3)CC2)c(O)c(OC)c1 | 32.1 µM (active) | – |

| Structure (SMILES) | IC50 | inhibition |
| --- | --- | --- |
| CN(C)c1ccc(NS(=O)(=O)c2cc3c4c(c2)CC(=O)N4CCC3)cc1 | 1.83 µM (active) | – |
| O=c1[nH]ncc(N/N=C\c2ccc(O)cc2O)c1Cl | 6.23 µM (active) | – |
| COc1cc(OC)c(-c2c3cc(O)c(=O)cc-3oc3cc(O)c(O)cc23)cc1OC | 7.14 µM (active) | – |
| COCC(C)NC(=O)c1cccc([N+](=O)[O-])c1 (stereo unspecified) | – | -5.06% |
| CC(=O)Oc1cc2oc(=O)cc(C)c2cc1OC(C)=O | 10.8 µM (active) | – |
| O=C(CN1C(=O)/C(=C/c2ccco2)SC1=S)Nc1ccc(O)c(C(=O)O)c1 | – | -2% |
| Cc1ccnc(NS(=O)(=O)c2ccccc2)n1 | – | -41.4% |
| Cc1nn(-c2ccccc2)c2[nH]c(=O)c(CNc3ccc(N4CCOCC4)cc3)cc12 | 3.77 µM (active) | – |
| Cc1cc2c(Nc3ccc(O)cc3)ncnc2s1 | 3.61 µM (active) | – |
| O=c1cc(CSc2ccc(Cl)cc2)[nH]c2[nH]n(-c3ccccc3)c(=O)c12 | 16.2 µM (active) | – |
| C=CCOc1ccccc1CNc1ccc2[nH]c(=O)[nH]c2c1 | 5.14 µM (active) | – |
| N#CCn1c(CCl)nc2ccccc2c1=O | – | -26.1% |
| CCOc1cc(/C=N/Nc2nc(C)cc(=O)[nH]2)ccc1O | 2.82 µM (active) | – |
| CSC1=NS(=O)(=O)c2c(C)nn(C)c2S1 | – | 19.3% |
| COc1cc(/C=C2/C(=O)c3cccc([N+](=O)[O-])c3C2=O)c(Br)cc1O | 23.4 µM (active) | – |
| CC(=O)Nc1ccc(OC(=O)C(CCS(C)(=O)=O)N2C(=O)c3ccccc3C2=O)cc1 (stereo unspecified) | 7.41 µM (active) | – |
| COc1ccc2c(=O)c3c(=O)n(Cc4ccco4)c(-c4ccco4)nc3oc2c1 | – | 7.05% |
| O=C(CN1CCN(S(=O)(=O)c2ccc(F)cc2)CC1)c1ccc(O)c(O)c1 | 7.5 µM (active) | – |
